# Laboratory results: PubChem BioAssay (NCATS)
# Inconclusive results are not listed. Unmarked numbers belong to inactive results. The source made the active and inactive calls. Calls come from the whole dose curve; as a rule, active = well fitted cell-killing curve with a large enough effect; inconclusive = small, poorly fitted or top-dose-only effect, or effect the other way; inactive = no such curve, though single readings can be large or run the other way.
# Columns and labels:
# [1] = Quantitative High-Throughput drug screen in 47 multiple myeloma cell lines against the NCATS MIPE library collection: KMS28PE_JCRB cell viability assay (AID 1918983); note: nearly all actives have a fitted effect of over 35% in size; note: potency is the fitted concentration of half-maximal effect
# Outline: (§1)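 ATP-based CellTiter-Glo luminescence after 48 h drug exposure (37 °C, 5% CO2) of 500 myeloma cells per well. DMSO-only wells set 100% viability, media-only wells 0%; MIPE 4.0 library added by pin tool.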
# [2] = Quantitative High-Throughput drug screen in 47 multiple myeloma cell lines against the NCATS MIPE library collection: L363_DSMZ cell viability assay (AID 1918984); note: nearly all actives have a fitted effect of over 40% in size; note: potency is the fitted concentration of half-maximal effect
# Outline: as §1
# [3] = Quantitative High-Throughput drug screen in 47 multiple myeloma cell lines against the NCATS MIPE library collection: KMS34_JCRB cell viability assay (AID 1918985); note: nearly all actives have a fitted effect of over 40% in size
# Outline: as §1
# [4] = Quantitative High-Throughput drug screen in 47 multiple myeloma cell lines against the NCATS MIPE library collection: XG6_PLB cell viability assay (AID 1919865); note: nearly all actives have a fitted effect of over 40% in size; note: potency is the fitted concentration of half-maximal effect
# Outline: as §1
# [5] = Quantitative High-Throughput drug screen in 47 multiple myeloma cell lines against the NCATS MIPE library collection: VP6_DJ cell viability assay (AID 1919867); note: nearly all actives have a fitted effect of over 40% in size; note: potency is the fitted concentration of half-maximal effect
# Outline: as §1
# [6] = Quantitative High-Throughput drug screen in 47 multiple myeloma cell lines against the NCATS MIPE library collection: PE2_PLB cell viability assay (AID 1919869); note: nearly all actives have a fitted effect of over 35% in size; note: potency is the fitted concentration of half-maximal effect
# Outline: as §1
# [7] = Quantitative High-Throughput drug screen in 47 multiple myeloma cell lines against the NCATS MIPE library collection: RPMI8226_ATCC cell viability assay (AID 1919871); note: nearly all actives have a fitted effect of over 30% in size; note: potency is the fitted concentration of half-maximal effect
# Outline: as §1
# [8] = Quantitative High-Throughput drug screen in 47 multiple myeloma cell lines against the NCATS MIPE library collection: OPM2_DSMZ cell viability assay (AID 1919872); note: nearly all actives have a fitted effect of over 30% in size; note: potency is the fitted concentration of half-maximal effect
# Outline: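 Steps: seed 500 cells per well; pin-transfer MIPE 4.0 library; incubate 48 h at 37C, 5% CO2, humidified; add CellTiter-Glo, 5 min room temperature; read luminescence.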
# [9] = Quantitative High-Throughput drug screen in 47 multiple myeloma cell lines against the NCATS MIPE library collection: KMS11_JCRBsus cell viability assay (AID 1919873); note: nearly all actives have a fitted effect of over 50% in size; note: potency is the fitted concentration of half-maximal effect
# Outline: as §1
# [10] = Quantitative High-Throughput drug screen in 47 multiple myeloma cell lines against the NCATS MIPE library collection: KMS28BM_JCRB cell viability assay (AID 1919874); note: nearly all actives have a fitted effect of over 35% in size; note: potency is the fitted concentration of half-maximal effect
# Outline: as §1
# [11] = Quantitative High-Throughput drug screen in 47 multiple myeloma cell lines against the NCATS MIPE library collection: OCIMY7_PLB cell viability assay (AID 1918987); conditions: OCI-MY7 myeloma viability, CellTiter-Glo ATP, 48 h; viability (% of DMSO): at 45.8 µM (top of the series); note: nearly all actives have a fitted effect of over 65% in size; note: potency is the fitted concentration of half-maximal effect
# Outline: as §1
# [12] = Quantitative High-Throughput drug screen in 47 multiple myeloma cell lines against the NCATS MIPE library collection: OPM1_PLB cell viability assay (AID 1918989); note: nearly all actives have a fitted effect of over 40% in size; note: potency is the fitted concentration of half-maximal effect
# Outline: as §1
# [13] = Quantitative High-Throughput drug screen in 47 multiple myeloma cell lines against the NCATS MIPE library collection: XG1_PLB cell viability assay (AID 1919866); note: nearly all actives have a fitted effect of over 35% in size; note: potency is the fitted concentration of half-maximal effect
# Outline: as §1
# [14] = Quantitative High-Throughput drug screen in 47 multiple myeloma cell lines against the NCATS MIPE library collection: UTMC2_PLB cell viability assay (AID 1919868); conditions: CellTiter-Glo ATP luminescence, 48 h; viability (% of DMSO control): at 45.8 µM (top of the series); note: nearly all actives have a fitted effect of over 55% in size; note: potency is the fitted concentration of half-maximal effect
# Outline: as §1
# [15] = Quantitative High-Throughput drug screen in 47 multiple myeloma cell lines against the NCATS MIPE library collection: PCM6_Riken cell viability assay (AID 1919870); note: nearly all actives have a fitted effect of over 30% in size; note: potency is the fitted concentration of half-maximal effect
# Outline: as §1
# [16] = Quantitative High-Throughput drug screen in 47 multiple myeloma cell lines against the NCATS MIPE library collection: OCIMY5_PLB cell viability assay (AID 1918988); note: potency is the fitted concentration of half-maximal effect; nearly all actives have a fitted effect of over 65% in size
# Outline: as §1
# [17] = Quantitative High-Throughput drug screen in 47 multiple myeloma cell lines against the NCATS MIPE library collection: SKMM1_PLB cell viability assay (AID 1919863); conditions: SKMM1 myeloma viability, CellTiter-Glo ATP, 48 h; viability: stronger effect = lower value; note: nearly all actives have a fitted effect of over 35% in size; note: potency is the fitted concentration of half-maximal effect
# Outline: as §1
# [18] = Quantitative High-Throughput drug screen in 47 multiple myeloma cell lines against the NCATS MIPE library collection: U266_ATCC cell viability assay (AID 1919864)
# Outline: as §1
SMILES,Potency [1],Potency [2],Potency [3],Potency [4],Potency [5],Potency [6],Potency [7],Potency [8],Potency [9],Potency [10],Potency [11],Potency [12],Potency [13],Potency [14],Potency [15],Potency [16],Potency [17],Potency [18],viability [17] [%]
C[N+](C)([O-])CCNc1ccc(NCC[N+](C)(C)[O-])c2c1C(=O)c1c(O)ccc(O)c1C2=O,inactive,inactive,inactive,13200 nM (active),inactive,inactive,inactive,inactive,inactive,inactive,–,–,–,–,–,–,–,–,–
COC(=O)[C@@H]1[C@H]2C[C@@H]3c4[nH]c5ccccc5c4CCN3C[C@@H]2CC[C@@H]1O,inactive,inactive,–,inactive,inactive,inactive,inactive,inactive,inactive,–,inactive,inactive,inactive,inactive,inactive,–,–,–,–
CCC(C=C[C@@H]1OC(=O)C=C[C@H]1C)=C[C@H](C)CC=CC(C)=C[C@@H](C)C(=O)[C@@H](C)[C@H](O)[C@@H](C)CC(C)=CC(=O)O,24.7 nM (active),7.8 nM (active),–,15.6 nM (active),13.9 nM (active),19.6 nM (active),31.1 nM (active),27.7 nM (active),–,11 nM (active),39.2 nM (active),31.1 nM (active),24.7 nM (active),17.5 nM (active),9.8 nM (active),9.8 nM (active),22 nM (active),24.7 nM (active),–
CC(C)C[C@H](NC(=O)[C@@H](NC(=O)c1cccc(-c2ccccc2)n1)[C@@H](C)O)B(O)O,23.5 nM (active),26.4 nM (active),–,13.2 nM (active),9.3 nM (active),11.8 nM (active),52.6 nM (active),41.8 nM (active),13.2 nM (active),14.8 nM (active),14.8 nM (active),13.2 nM (active),18.7 nM (active),166 nM (active),–,13.2 nM (active),74.3 nM (active),14.8 nM (active),–
Cc1cc(Nc2ncc3c(n2)N(C)C(=O)N(c2cc(NC(=O)c4cccc(C(F)(F)F)c4)ccc2C)C3)n(C)n1,1320 nM (active),1320 nM (active),–,935 nM (active),935 nM (active),743 nM (active),–,743 nM (active),235 nM (active),3320 nM (active),526 nM (active),235 nM (active),2350 nM (active),418 nM (active),1870 nM (active),935 nM (active),–,1320 nM (active),–
OC[C@H]1OC(O)C[C@@H](O)[C@H]1O (stereo partly drawn),inactive,inactive,inactive,–,–,inactive,inactive,inactive,–,inactive,–,–,inactive,inactive,–,–,–,–,120
CN[C@H]1[C@@H](O)[C@@H]2O[C@@H]3O[C@H](C)CC(=O)[C@]3(O)O[C@@H]2[C@@H](NC)[C@H]1O,10500 nM (active),743 nM (active),–,296 nM (active),1870 nM (active),3320 nM (active),9350 nM (active),–,–,–,8330 nM (active),8330 nM (active),93.5 nM (active),6620 nM (active),1480 nM (active),1180 nM (active),10500 nM (active),662 nM (active),–
CN(C)c1ccc2cc(C(=O)N[C@@H](CCCN=C(N)CCl)C(=O)NCc3ccccc3)ccc2c1,11800 nM (active),6620 nM (active),–,935 nM (active),4690 nM (active),8330 nM (active),18700 nM (active),18700 nM (active),7430 nM (active),7430 nM (active),13200 nM (active),–,1180 nM (active),–,4180 nM (active),4180 nM (active),18700 nM (active),2960 nM (active),–
CC[C@H]1OC(=O)[C@H](C)[C@@H](O[C@H]2C[C@@](C)(OC)[C@@H](O)[C@H](C)O2)[C@H](C)[C@@H](O[C@@H]2O[C@H](C)C[C@H](N(C)C)[C@@H]2O)[C@](C)(OC)C[C@@H](C)C(=O)[C@H](C)[C@@H](O)[C@]1(C)O,inactive,inactive,–,inactive,inactive,inactive,inactive,inactive,–,–,inactive,inactive,–,inactive,inactive,–,–,–,–
CC(C)(N)c1ccc(-c2nc3ccccc3nc2-c2ccccc2)cc1,18700 nM (active),3320 nM (active),–,5900 nM (active),7430 nM (active),10500 nM (active),–,–,18700 nM (active),26400 nM (active),7430 nM (active),5900 nM (active),7430 nM (active),–,10500 nM (active),23500 nM (active),–,23500 nM (active),–
CC1=C(C(=O)Nc2cc3cn[nH]c3cc2F)C(c2ccc(Cl)cc2F)N=C(c2ccnc(Cl)c2)N1 (stereo not drawn),20900 nM (active),18700 nM (active),–,14800 nM (active),18700 nM (active),–,–,–,14800 nM (active),23500 nM (active),5900 nM (active),–,–,3720 nM (active),6620 nM (active),16600 nM (active),–,–,–
